The text below walks through data of paper PMC7862700, “An all-to-all approach to the identification of sequence-specific readers for epigenetic DNA modifications on cytosine”.

The target in the first experiment is T1, ELK1 (Homo sapiens, UniProt P19419 1-428).
T1 sequence: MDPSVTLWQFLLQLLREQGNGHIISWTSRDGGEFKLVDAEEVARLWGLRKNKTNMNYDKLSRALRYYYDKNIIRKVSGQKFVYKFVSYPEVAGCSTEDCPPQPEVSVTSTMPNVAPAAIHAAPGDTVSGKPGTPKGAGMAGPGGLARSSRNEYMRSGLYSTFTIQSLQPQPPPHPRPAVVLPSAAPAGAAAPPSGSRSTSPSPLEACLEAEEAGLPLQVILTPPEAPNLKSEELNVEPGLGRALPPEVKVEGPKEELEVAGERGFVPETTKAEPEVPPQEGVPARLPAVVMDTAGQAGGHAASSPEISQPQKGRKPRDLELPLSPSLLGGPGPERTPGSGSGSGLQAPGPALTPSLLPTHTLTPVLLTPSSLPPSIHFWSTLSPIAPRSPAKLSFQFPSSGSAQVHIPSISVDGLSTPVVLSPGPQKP
The experiment in a line: DAPPL (digital affinity profiling via proximity ligation, sequencing); 10 mM Tris-HCl pH 7.5, 50 mM NaCl, 1 mM DTT, 4% glycerol, room temperature, 30 min; GST-TFs on glutathione beads, 16-mer random dsDNA library, 0.1% formaldehyde crosslink after washing; high values mean tight binding. The conditions noted are these: protein: recombinant; tags: N-terminal GST; dsDNA, one strand shown. A digest of the protocol: (§1)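 Yeast served to express human transcription factors as GST fusions, which were then captured on glutathione beads and labelled with DNA barcodes. Pooled with a tag-only sample, they were incubated with 200 nmole of a 16-mer random double-stranded DNA library for 30 min at room temperature in Tris/NaCl/DTT/glycerol buffer, washed, crosslinked with 0.1% formaldehyde, ligated by proximity, amplified by PCR and sequenced. Dividing each hexamer's read frequency for a factor by its frequency for the tag-only sample gives the binding signal.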
With AACTAC, the binding signal was 1.42 fold enrichment (6-mer frequency, TF over GST control).

Regarding ACTTTC, the binding signal is 1.65 fold enrichment (6-mer frequency, TF over GST control).

Regarding CATTTA, the binding signal was 1.23 fold enrichment (6-mer frequency, TF over GST control).

Turning to GCTCTC, the binding signal was 1.5 fold enrichment (6-mer frequency, TF over GST control).

In the case of GCTTTA, the binding signal was 1.13 fold enrichment (6-mer frequency, TF over GST control).

Regarding CCTGAT, the binding signal was 1.56 fold enrichment (6-mer frequency, TF over GST control).

For ATTCCT, the binding signal is 1.37 fold enrichment (6-mer frequency, TF over GST control).

With AGTGCT, the binding signal was 1.36 fold enrichment (6-mer frequency, TF over GST control).

As for AGCAAT, the binding signal is 1.15 fold enrichment (6-mer frequency, TF over GST control).

With TTTTTC, the binding signal is 1.15 fold enrichment (6-mer frequency, TF over GST control).

Take ATGCTA: the binding signal was 1.2 fold enrichment (6-mer frequency, TF over GST control).

Take CAAGAT: the binding signal was 1.04 fold enrichment (6-mer frequency, TF over GST control).

CTTTAT: the binding signal is 1.19 fold enrichment (6-mer frequency, TF over GST control).

As for TCTAAT, the binding signal is 1.17 fold enrichment (6-mer frequency, TF over GST control).

As for AGCTTA, the binding signal is 1.12 fold enrichment (6-mer frequency, TF over GST control).

Consider TTGAAT, for which the binding signal was 1.08 fold enrichment (6-mer frequency, TF over GST control).

In the case of CAATAT, the binding signal is 1.29 fold enrichment (6-mer frequency, TF over GST control).

On to TTAAAC, for which the binding signal is 1.18 fold enrichment (6-mer frequency, TF over GST control).

As for AATTCG, the binding signal was 1.26 fold enrichment (6-mer frequency, TF over GST control).

In the case of TGACCC, the binding signal is 1.29 fold enrichment (6-mer frequency, TF over GST control).

The target of the next experiment is T2, GABPA (Homo sapiens, UniProt Q06546 1-454).
T2 sequence: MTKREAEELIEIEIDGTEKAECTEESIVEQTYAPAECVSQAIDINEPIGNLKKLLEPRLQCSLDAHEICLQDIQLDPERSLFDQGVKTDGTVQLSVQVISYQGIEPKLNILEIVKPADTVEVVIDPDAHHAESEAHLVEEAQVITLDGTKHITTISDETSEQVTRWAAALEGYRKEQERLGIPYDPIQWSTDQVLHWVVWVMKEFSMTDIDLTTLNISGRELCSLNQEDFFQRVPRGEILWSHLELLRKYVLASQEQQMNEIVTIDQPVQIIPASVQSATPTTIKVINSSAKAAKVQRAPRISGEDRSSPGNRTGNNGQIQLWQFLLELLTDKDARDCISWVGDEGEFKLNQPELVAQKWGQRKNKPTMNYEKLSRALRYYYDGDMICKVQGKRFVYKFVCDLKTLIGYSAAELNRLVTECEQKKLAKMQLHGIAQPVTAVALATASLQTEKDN
The description is as above. The conditions noted are these: protein: recombinant; tags: N-terminal GST; dsDNA, one strand shown. A digest of the protocol: as §1
Regarding ACCTAA, the binding signal is 1.17 fold enrichment (6-mer frequency, TF over GST control).

CTACAC: the binding signal is 1.34 fold enrichment (6-mer frequency, TF over GST control).

Regarding TATCCA, the binding signal was 1.3 fold enrichment (6-mer frequency, TF over GST control).

Consider GATTAC, for which the binding signal was 1.13 fold enrichment (6-mer frequency, TF over GST control).

Turning to GACTTC, the binding signal is 2.3 fold enrichment (6-mer frequency, TF over GST control).

TATAAA: the binding signal is 1.21 fold enrichment (6-mer frequency, TF over GST control).

In the case of CACGAT, the binding signal was 1.33 fold enrichment (6-mer frequency, TF over GST control).

Consider TTATGA, for which the binding signal is 1.22 fold enrichment (6-mer frequency, TF over GST control).

For the sequence TAGCTT, the binding signal was 1.31 fold enrichment (6-mer frequency, TF over GST control).

Turning to TATTCA, the binding signal was 1.23 fold enrichment (6-mer frequency, TF over GST control).

Consider ACCTCT, for which the binding signal was 1.41 fold enrichment (6-mer frequency, TF over GST control).

With TCCCCC, the binding signal was 1.44 fold enrichment (6-mer frequency, TF over GST control).

In the case of TCGACA, the binding signal was 1.43 fold enrichment (6-mer frequency, TF over GST control).

For AGTATT, the binding signal was 1.1 fold enrichment (6-mer frequency, TF over GST control).

For ATGTTA, the binding signal is 1.26 fold enrichment (6-mer frequency, TF over GST control).

Turning to CATTTG, the binding signal was 1.28 fold enrichment (6-mer frequency, TF over GST control).

Regarding GCACTT, the binding signal is 1.87 fold enrichment (6-mer frequency, TF over GST control).

On to TCACTC, for which the binding signal is 1.28 fold enrichment (6-mer frequency, TF over GST control).

On to CCCGCT, for which the binding signal is 1.34 fold enrichment (6-mer frequency, TF over GST control).

In the case of ATTAAT, the binding signal was 1.29 fold enrichment (6-mer frequency, TF over GST control).

With AACTAC, the binding signal was 1.49 fold enrichment (6-mer frequency, TF over GST control).

Take ACTTTC: the binding signal was 1.59 fold enrichment (6-mer frequency, TF over GST control).

For the sequence CATTTA, the binding signal was 1.31 fold enrichment (6-mer frequency, TF over GST control).

On to GCTCTC, for which the binding signal is 1.53 fold enrichment (6-mer frequency, TF over GST control).

GCTTTA: the binding signal was 1.08 fold enrichment (6-mer frequency, TF over GST control).

Turning to CCTGAT, the binding signal is 1.5 fold enrichment (6-mer frequency, TF over GST control).

Turning to ATTCCT, the binding signal is 1.28 fold enrichment (6-mer frequency, TF over GST control).

For AGTGCT, the binding signal was 1.29 fold enrichment (6-mer frequency, TF over GST control).

On to AGCAAT, for which the binding signal is 1.09 fold enrichment (6-mer frequency, TF over GST control).

On to TTTTTC, for which the binding signal is 1.32 fold enrichment (6-mer frequency, TF over GST control).

Turning to ATGCTA, the binding signal is 1.25 fold enrichment (6-mer frequency, TF over GST control).

On to CAAGAT, for which the binding signal is 1.17 fold enrichment (6-mer frequency, TF over GST control).

CTTTAT: the binding signal was 1.18 fold enrichment (6-mer frequency, TF over GST control).

In the case of TCTAAT, the binding signal is 1.18 fold enrichment (6-mer frequency, TF over GST control).

As to AGCTTA, the binding signal was 1.12 fold enrichment (6-mer frequency, TF over GST control).

Turning to TTGAAT, the binding signal was 1.15 fold enrichment (6-mer frequency, TF over GST control).

On to CAATAT, for which the binding signal was 1.26 fold enrichment (6-mer frequency, TF over GST control).

For the sequence TTAAAC, the binding signal is 1.2 fold enrichment (6-mer frequency, TF over GST control).

Regarding AATTCG, the binding signal was 1.24 fold enrichment (6-mer frequency, TF over GST control).

In the case of TGACCC, the binding signal is 1.38 fold enrichment (6-mer frequency, TF over GST control).
